# Screening results (PubChem)
# Compounds with a hit are over-represented: about 2.7% of the library has one in this group of screens.
# HIF-2a inh: HIF-2a reporter inhibitors, primary screen, luminescence, 786-0 RCC cells; inhibition, % at 18.8 µM; 786-0 RCC cells HIF-2a reporter, luciferase luminescence, overnight; hit rate 0.72% among 360,000;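 active means inhibition of the luminescence signal of 40% or more relative to plate controls, in a single-dose primary screen at 18.75 µM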
# Shn3 inh set2: reduction of Shn3 3'UTR firefly luciferase signal, primary screen, Schnurri-3 inhibitor project, cell-based, Clone20 osteoblasts, set 2; Clone20 osteoblast Shn3 3'UTR firefly luciferase, 24 h; inhibition, % at 12.5 µM; hit rate 0.52% among 360,000;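 active means mean inhibition of at least 75% with every replicate also reaching 75%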
# CF NFkB block: inhibitors of PAF-induced NF-kB signaling, primary screen, cell-based, GFP fluorescence, uHTS; hit rate 0.86% among 360,000; inhibition, % at 5 µM; AID 588850, 2011; KKLEB NF-kB-GFP reporter, GFP fluorescence overnight;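 active means at least 50% inhibition at 5 µM, scaled per plate between neutral and stimulator controls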;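 further: PAF is a Pseudomonas aeruginosa culture filtrate used as stimulus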
# KKLEB tox: cytotoxicity in KKLEB CF airway cells, primary screen, cytotoxicity control for CF NF-kB inhibitor project, cell-based, uHTS, fluorescence assay plates | KKLEB CF airway cells viability, ATPlite luminescence, overnight; hits give low values; cells stimulated with P. aeruginosa culture filtrate | activity change (cytotoxicity), % at 5 µM | hit rate 0.36% among 360,000;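 active means corrected activity change at or below -50% at 5 µM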
# MITF TRPM1 inh: inhibitors of MITF-dependent TRPM1 promoter reporter, primary screen, cell-based, SK-MEL-5, single point, luciferase; SK-MEL-5 TRPM1 promoter luciferase, 24 h; inhibition, % at 12.5 µM; hit rate 0.83% among 330,000; AID 488899, 2010;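 active means mean inhibition across replicates of 60% or more, whatever share of single replicates reaches that level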
# Peg3 prom inh: Peg3 promoter-driven luciferase inhibitors, primary screen, cell-based, HeLa, luciferase luminescence; HeLa PEG-Prom luciferase reporter, overnight; inhibition, % at 20 µM; hit rate 1.7% among 360,000; AID 588405, 2011;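 active means inhibition of at least 50% at 20 µM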
# A number is an active result; . = inactive; / = no result given.
SMILES,HIF-2a inh,Shn3 inh set2,CF NFkB block,KKLEB tox,MITF TRPM1 inh,Peg3 prom inh
COc1ccc(CSC(=S)NNc2ccccc2)cc1,.,.,.,.,/,.
Cn1c(O)c(N=NC(=O)c2cc(-c3cccs3)nc3ccccc23)c2ccccc21,.,.,.,.,.,.
COc1ccc(C(=O)NC(=S)NNC(=O)c2ccc3ccccc3n2)cc1,.,90,.,.,.,.
COC(=O)c1c(NC(=O)c2ccc(OC(C)C)cc2)sc2c1CC(C)(C)NC2(C)C,.,.,.,.,.,98
O=C(Nc1ccc(N2CCOCC2)cc1)c1cc(-c2ccncc2)nc2ccccc12,.,.,.,.,.,.
Fc1cccc(/C=N/Nc2nncc3ccccc23)c1,.,.,.,.,.,.
COc1cc2c(c(OC)c1OC)-c1ccc(N(C)CC(OC)OC)c(=O)cc1[C@@H](NC(C)=O)CC2,.,.,.,.,73,.
O=C1C(Cl)=C(NCCN2CCCCC2)C(=O)c2ccccc21,87,95,75,.,99,99
COc1cc(C)nc(NCc2ccccc2)n1,.,.,.,.,.,.
CCCCn1nnnc1C(c1ccccc1)N1CCN(c2cccc(C)c2C)CC1 (stereo unspecified),.,/,/,/,/,/
O=C(COC(=O)c1ccccc1)NCc1ccco1,.,.,.,-94,.,.
COc1ccc(C(O)c2nc(-c3ccncc3)cs2)cc1 (stereo unspecified),.,.,.,.,/,.
COc1cccc(C(=Cc2ccc([N+](=O)[O-])cc2)C(=O)O)c1,.,.,.,.,/,.
Cc1cc(C)nc(Nc2nc(C(N)Cc3ccc(Cl)cc3)cs2)n1 (stereo unspecified),.,.,.,.,/,92
CC1CCC2C(=O)N(c3ccc(Cc4ccncc4)cc3)C(=O)C2C1 (stereo unspecified),.,87,.,.,.,.
COc1ccc(-n2ncc3c(N4CCN(c5cccc(C)c5C)CC4)ncnc32)cc1,.,.,.,.,/,68
Cn1c2ccccc2c(=O)c2ccc(C#CC3(N)CCCCC3)cc21,.,.,.,.,.,52
Cn1ccnc1Sc1cc(NCCCO)c([N+](=O)[O-])c2nonc12,.,.,.,.,.,85
CCOc1cc2[nH]c(=S)n(Cc3ccc(C(=O)NCCCN4CCOCC4)cc3)c(=O)c2cc1OCC,.,.,.,.,.,.
N#Cc1ccccc1NC(=O)C1SC(=Nc2ccccc2)C(C(=O)Nc2ccc(Cl)cc2)=C1N (stereo unspecified),.,.,.,.,72,.
C[C@@H]1C[C@@H]2OC(=O)[C@]3(C)[C@H]2[C@@H](OC3(C)O)[C@]2(C)C(=O)C=C[C@H]12 (stereo partly specified),.,.,.,.,.,.
CNc1nc(N/N=C/c2cc3c(cc2[N+](=O)[O-])OCO3)nc(Nc2ccccc2)n1,.,.,.,.,.,86
Nc1cc(=O)[nH]c(SCCSc2cc(Cl)ccc2Cl)n1,.,.,.,.,.,53.9
CCN1C[C@@H]2[C@@H]3C(=O)N(Cc4ccccc4)C(=O)[C@@H]3[C@](CC)(C1=O)N2C(=O)c1ccc(Cl)c(Cl)c1,.,.,.,.,.,.
CN1CCOc2c1cnn(CCO)c2=O,.,.,.,.,/,.
